Data as given in the supplement of paper PMC8728848.
The full list was thinned out, with the strongest signals kept by preference.

What was measured:
Assay in all cases: glycan array binding signal (z-score within array); higher = stronger binding
Details in all cases: glycan notation: IUPAC condensed, linker removed
Fuc(a1-2)Gal(b1-3)GlcNAc = molecular target: Fuc(a1-2)Gal(b1-3)GlcNAc
How it was run: (§1)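 Glycan array data came from 3228 arrays in the Consortium for Functional Glycomics database, and only arrays with an available protein sequence were kept. Glycan names were put into IUPAC-condensed notation, and columns mapping to the same glycan were averaged. The binding signal is a within-array Z-score, averaged across arrays of one protein sequence run at different concentrations or buffers and across linkers. A negative Z-score can be read as non-binding.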

[1] = molecular target: Fuc(a1-2)Gal(b1-3)GlcNAc(b1-2)Man(a1-3)[Fuc(a1-2)Gal(b1-3)GlcNAc(b1-2)Man(a1-6)]Man(b1-4)GlcNAc(b1-4)GlcNAc
How it was run: as §1

[2] = molecular target: Fuc(a1-2)Gal(b1-3)GlcNAc(b1-3)Gal(b1-4)Glc
How it was run: as §1

[3] = molecular target: Fuc(a1-2)Gal(b1-3)GlcNAc(b1-3)[Gal(b1-4)GlcNAc(b1-6)]Gal(b1-4)Glc
How it was run: as §1

[4] = molecular target: Fuc(a1-2)Gal(b1-3)GlcNAc(b1-3)[Neu5Ac(a2-6)Gal(b1-4)GlcNAc(b1-6)]Gal(b1-4)Glc
How it was run: as §1

[5] = molecular target: Fuc(a1-2)Gal(b1-4)GlcNAc(b1-2)[Fuc(a1-2)Gal(b1-4)GlcNAc(b1-4)]Man(a1-3)[Fuc(a1-2)Gal(b1-4)GlcNAc(b1-2)Man(a1-6)]Man(b1-4)GlcNAc(b1-4)GlcNAc
How it was run: as §1

[6] = molecular target: Fuc(a1-2)Gal(b1-4)GlcNAc(b1-3)Gal(b1-4)GlcNAc(b1-3)Gal(b1-4)GlcNAc
How it was run: as §1

[7] = molecular target: Fuc(a1-2)[Gal(a1-3)]Gal(b1-3)GlcNAc
How it was run: as §1

[8] = molecular target: Fuc(a1-2)[Gal(a1-3)]Gal(b1-3)GlcNAc(b1-6)GalNAc
How it was run: as §1

[9] = molecular target: Fuc(a1-2)[GalNAc(a1-3)]Gal(b1-3)GlcNAc(b1-6)GalNAc
How it was run: as §1

[10] = molecular target: Fuc(a1-2)[GalNAc(a1-3)]Gal(b1-4)[Fuc(a1-3)]GlcNAc(b1-3)GalNAc
How it was run: as §1

Gal(a1-4)Gal(b1-4)GlcNAc = molecular target: Gal(a1-4)Gal(b1-4)GlcNAc
How it was run: as §1

[11] = molecular target: Gal(b1-3)GlcNAc(a1-3)Gal(b1-4)GlcNAc
How it was run: as §1

[12] = molecular target: Gal(b1-3)GlcNAc(b1-3)Gal(b1-4)GlcNAc(b1-3)Gal(b1-4)GlcNAc(b1-2)[Gal(b1-3)GlcNAc(b1-3)Gal(b1-4)GlcNAc(b1-3)Gal(b1-4)GlcNAc(b1-6)]Man(a1-6)[Gal(b1-3)GlcNAc(b1-3)Gal(b1-4)GlcNAc(b1-3)Gal(b1-4)GlcNAc(b1-2)Man(a1-3)]Man(b1-4)GlcNAc(b1-4)[Fuc(a1-6)]GlcNAc
How it was run: as §1

[13] = molecular target: Gal(b1-3)GlcNAc(b1-3)Gal(b1-4)GlcNAc(b1-6)[Gal(b1-3)GlcNAc(b1-3)]Gal(b1-4)Glc
How it was run: as §1

[14] = molecular target: Gal(b1-3)[Fuc(a1-4)]GlcNAc(b1-3)Gal(b1-4)GlcNAc
How it was run: as §1

[15] = molecular target: Gal(b1-4)GlcNAc(b1-2)[Gal(b1-4)GlcNAc(b1-4)]Man(a1-3)[GlcNAc(b1-4)][Gal(b1-4)GlcNAc(b1-2)Man(a1-6)]Man(b1-4)GlcNAc(b1-4)GlcNAc
How it was run: as §1

[16] = molecular target: Gal(b1-4)GlcNAc(b1-2)[Gal(b1-4)GlcNAc(b1-6)]Man(a1-6)[Gal(b1-4)GlcNAc(b1-2)Man(a1-3)]Man(b1-4)GlcNAc(b1-4)[Fuc(a1-6)]GlcNAc
How it was run: as §1

[17] = molecular target: Gal(b1-4)GlcNAc(b1-3)Gal(b1-4)GlcNAc(b1-3)Gal(b1-4)GlcNAc
How it was run: as §1

[18] = molecular target: Gal(b1-4)GlcNAc(b1-3)Gal(b1-4)GlcNAc(b1-3)Gal(b1-4)GlcNAc(b1-3)Gal(b1-4)GlcNAc(b1-3)Gal(b1-4)GlcNAc(b1-2)[Gal(b1-4)GlcNAc(b1-3)Gal(b1-4)GlcNAc(b1-3)Gal(b1-4)GlcNAc(b1-3)Gal(b1-4)GlcNAc(b1-3)Gal(b1-4)GlcNAc(b1-6)]Man(a1-6)[Gal(b1-4)GlcNAc(b1-3)Gal(b1-4)GlcNAc(b1-3)Gal(b1-4)GlcNAc(b1-3)Gal(b1-4)GlcNAc(b1-3)Gal(b1-4)GlcNAc(b1-2)Man(a1-3)]Man(b1-4)GlcNAc(b1-4)[Fuc(a1-6)]GlcNAc
How it was run: as §1

Gal3S(b1-3)GalNAc = molecular target: Gal3S(b1-3)GalNAc
How it was run: as §1

[19] = molecular target: GalNAc(a1-3)GalNAc(b1-3)Gal(a1-4)Gal(b1-4)Glc
How it was run: as §1

[20] = molecular target: GlcA3S(b1-3)Gal(b1-4)GlcNAc(b1-3)Gal(b1-4)Glc
How it was run: as §1

[21] = molecular target: GlcNAc(b1-2)[GlcNAc(b1-4)]Man(a1-3)[GlcNAc(b1-4)][GlcNAc(b1-2)Man(a1-6)]Man(b1-4)GlcNAc(b1-4)GlcNAc
How it was run: as §1

[22] = molecular target: GlcNAc(b1-3)Gal(b1-4)GlcNAc(b1-3)Gal(b1-4)GlcNAc(b1-3)GalNAc
How it was run: as §1

[23] = molecular target: GlcNAc(b1-3)[GlcNAc(b1-6)]GalNAc
How it was run: as §1

Kdn(a2-3)Gal(b1-4)Glc = molecular target: Kdn(a2-3)Gal(b1-4)Glc
How it was run: as §1

Man(a1-2)Man(a1-3)Man = molecular target: Man(a1-2)Man(a1-3)Man
How it was run: as §1

[24] = molecular target: Man(a1-3)[Man(a1-6)]Man(a1-6)[Man(a1-3)]Man
How it was run: as §1

Man(b1-4)GlcNAc = molecular target: Man(b1-4)GlcNAc
How it was run: as §1

[25] = molecular target: Neu5Ac(a2-3)Gal(b1-3)[Fuc(a1-4)]GlcNAc
How it was run: as §1

[26] = molecular target: Neu5Ac(a2-3)Gal(b1-4)GlcNAc(b1-2)Man(a1-3)[Neu5Ac(a2-3)Gal(b1-4)GlcNAc(b1-2)Man(a1-6)]Man(b1-4)GlcNAc(b1-4)[Fuc(a1-6)]GlcNAc
How it was run: as §1

[27] = molecular target: Neu5Ac(a2-3)Gal(b1-4)GlcNAc(b1-2)[Neu5Ac(a2-3)Gal(b1-4)GlcNAc(b1-4)]Man(a1-3)[GlcNAc(b1-4)][Neu5Ac(a2-3)Gal(b1-4)GlcNAc(b1-2)[Neu5Ac(a2-3)Gal(b1-4)GlcNAc(b1-6)]Man(a1-6)]Man(b1-4)GlcNAc(b1-4)GlcNAc
How it was run: as §1

[28] = molecular target: Neu5Ac(a2-3)Gal(b1-4)GlcNAc(b1-3)Gal(b1-4)GlcNAc(b1-3)Gal(b1-4)GlcNAc
How it was run: as §1

[29] = molecular target: Neu5Ac(a2-3)Gal(b1-4)GlcNAc(b1-6)[Neu5Ac(a2-3)Gal(b1-3)]GalNAc
How it was run: as §1

[30] = molecular target: Neu5Ac(a2-3)Gal(b1-4)[Fuc(a1-3)]GlcNAc(b1-3)Gal(b1-4)[Fuc(a1-3)]GlcNAc(b1-3)Gal(b1-4)[Fuc(a1-3)]GlcNAc
How it was run: as §1

[31] = molecular target: Neu5Ac(a2-6)Gal(b1-4)GlcNAc(b1-3)Gal(b1-3)GlcNAc
How it was run: as §1

[32] = molecular target: Neu5Ac(a2-6)Gal(b1-4)GlcNAc(b1-3)Gal(b1-4)GlcNAc(b1-3)[Neu5Ac(a2-6)Gal(b1-4)GlcNAc(b1-3)Gal(b1-4)GlcNAc(b1-6)]GalNAc
How it was run: as §1

Neu5Ac(a2-6)GalNAc = molecular target: Neu5Ac(a2-6)GalNAc
How it was run: as §1

[33] = molecular target: Neu5Ac(a2-8)Neu5Ac(a2-3)Gal(b1-4)Glc
How it was run: as §1

[34] = molecular target: Neu5Ac(a2-8)Neu5Ac(a2-8)Neu5Ac(a2-3)[Gal(b1-3)GalNAc(b1-4)]Gal(b1-4)Glc
How it was run: as §1

B1: FliC (Pseudomonas aeruginosa), P72151 (protein)
chain: MALTVNTNIASLNTQRNLNASSNDLNTSLQRLTTGYRINSAKDDAAGLQISNRLSNQISGLNVATRNANDGISLAQTAEGALQQSTNILQRIRDLALQSANGSNSDADRAALQKEVAAQQAELTRISDTTTFGGRKLLDGSFGTTSFQVGSNAYETIDISLQNASASAIGSYQVGSNGAGTVASVAGTATASGIASGTVNLVGGGQVKNIAIAAGDSAKAIAEKMDGAIPNLSARARTVFTADVSGVTGGSLNFDVTVGSNTVSLAGVTSTQDLADQLNSNSSKLGITASINDKGVLTITSATGENVKFGAQTGTATAGQVAVKVQGSDGKFEAAAKNVVAAGTAATTTIVTGYVQLNSPTAYSVSGTGTQASQVFGNASAAQKSSVASVDISTADGAQNAIAVVDNALAAIDAQRADLGAVQNRFKNTIDNLTNISENATNARSRIKDTDFAAETAALSKNQVLQQAGTAILAQANQLPQAVLSLLR
- glycan array binding signal (z-score) (Fuc(a1-2)Gal(b1-3)GlcNAc): -0.166
- glycan array binding signal (z-score) [1]: -0.133
- glycan array binding signal (z-score) [2]: -0.154
- glycan array binding signal (z-score) [3]: -0.067
- glycan array binding signal (z-score) [4]: 2.82
- glycan array binding signal (z-score) [5]: -0.117
- glycan array binding signal (z-score) [6]: -0.151
- glycan array binding signal (z-score) [7]: -0.118
- glycan array binding signal (z-score) [8]: 0.094
- glycan array binding signal (z-score) [9]: 2.71
- glycan array binding signal (z-score) [10]: -0.134
- glycan array binding signal (z-score) (Gal(a1-4)Gal(b1-4)GlcNAc): 0.061
- glycan array binding signal (z-score) [11]: -0.119
- glycan array binding signal (z-score) [12]: 2.32
- glycan array binding signal (z-score) [13]: -0.165
- glycan array binding signal (z-score) [14]: -0.193
- glycan array binding signal (z-score) [15]: -0.178
- glycan array binding signal (z-score) [16]: 1.27
- glycan array binding signal (z-score) [17]: -0.189
- glycan array binding signal (z-score) [18]: 3.23
- glycan array binding signal (z-score) (Gal3S(b1-3)GalNAc): -0.09
- glycan array binding signal (z-score) [19]: -0.183
- glycan array binding signal (z-score) [20]: -0.191
- glycan array binding signal (z-score) [21]: 1.69
- glycan array binding signal (z-score) [22]: -0.143
- glycan array binding signal (z-score) [23]: -0.16
- glycan array binding signal (z-score) (Kdn(a2-3)Gal(b1-4)Glc): -0.115
- glycan array binding signal (z-score) (Man(a1-2)Man(a1-3)Man): -0.16
- glycan array binding signal (z-score) [24]: -0.152
- glycan array binding signal (z-score) (Man(b1-4)GlcNAc): -0.177
- glycan array binding signal (z-score) [25]: -0.192
- glycan array binding signal (z-score) [26]: 20.9
- glycan array binding signal (z-score) [27]: 8.36
- glycan array binding signal (z-score) [28]: 0.251
- glycan array binding signal (z-score) [29]: 0.476
- glycan array binding signal (z-score) [30]: 3.22
- glycan array binding signal (z-score) [31]: -0.117
- glycan array binding signal (z-score) [32]: -0.127
- glycan array binding signal (z-score) (Neu5Ac(a2-6)GalNAc): 1.71
- glycan array binding signal (z-score) [33]: 2.98
- glycan array binding signal (z-score) [34]: -0.227
